Records with an inconclusive call do not appear. Activity calls are given as the source filed them. Calls follow the shape of the dose curve; as a rule, active = well fitted curve in the direction sought with a large enough effect; inconclusive = small, poorly fitted or top-dose-only effect, or another doubt; inactive = no such curve, though single readings can be large; an effect the other way counts as inactive or inconclusive.
Assays:
[1] = tested on: HACAT; test: qHTS assay to identify novel small-molecules to repurpose for Merkel cell carcinoma treatment (AID 1296009); settings: MCC and control cell lines, CellTiter-Glo viability, 72 h; at 44.8 µM (top of the series) unless noted; also: nearly all actives have a fitted effect of over 60% in size
Method in brief: (§1)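 72 hr, 37 degree celsius; NPC 8-pt / MIPE 11-pt dose response; compound pinned in DMSO; CellTiter-Glo, 10 min RT, luminescence; normalized to no-cell and DMSO controls.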

[2] = tested on: NIH3T3; test: as above; settings: MCC and control cell lines, CellTiter-Glo viability, 72 h; at 44.8 µM (top of the series) unless noted
Method in brief: as §1

[3] = tested on: C33A; test: Primary qHTS to identify gynecologic anti-cancer compounds using libraries of approved drugs and bioactive compounds (AID 1345084); settings: Gynecologic cancer cell panel viability, ATPlite luminescence, 48 h; series mostly up to 57.5 µM; also: % is scaled to controls: 0 for no effect and ±100 for the full control effect; nearly all actives have a fitted effect of over 55% in size
Method in brief: (§2)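 Five-point cytotoxicity, 48 h drug exposure at 37 C, 5% CO2, on cells seeded 16 h beforehand. ATP content read by ATPlite luminescence.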

[4] = tested on: CAOV3; test: as above; settings: Gynecologic cancer cell panel viability, ATPlite luminescence, 48 h; series mostly up to 57.5 µM
Method in brief: as §2

[5] = tested on: CASKI; test: as above; settings: Gynecologic cancer cell panel viability, ATPlite luminescence, 48 h; series mostly up to 57.5 µM
Method in brief: as §2

[6] = tested on: Es-2; test: as above; settings: Gynecologic cancer cell panel viability, ATPlite luminescence, 48 h; series mostly up to 57.5 µM
Method in brief: as §2

[7] = tested on: HeLa; test: as above; settings: Gynecologic cancer cell panel viability, ATPlite luminescence, 48 h; series mostly up to 57.5 µM
Method in brief: as §2

[8] = tested on: Hek293T; test: as above; settings: Gynecologic cancer cell panel viability, ATPlite luminescence, 48 h, control line for the selectivity index; series mostly up to 57.5 µM
Method in brief: as §2

[9] = tested on: JEG-3; test: as above; settings: Gynecologic cancer cell panel viability, ATPlite luminescence, 48 h; series mostly up to 57.5 µM
Method in brief: as §2

CC(=O)OC1C(O)C(C)(O)C(/C=C/C(=O)O)C2(C)CCCC(C)(C)C12 (stereo unspecified)
inactive: outcome [1] | outcome [2] | Potency [3] | Potency [4] | outcome [5] | Potency [6] | Potency [7] | Potency [8] | Potency [9]

COc1cc(C2Oc3c(OC)cc(/C=C/C(=O)OC4CC(O)(C(=O)O)CC(O)C4O)cc3C2CO)ccc1O (stereo unspecified)
inactive: outcome [1] inactive [at 17.4 µM] | outcome [2] inactive [at 17.4 µM] | Potency [3] | Potency [4] | outcome [5] | Potency [6] | Potency [7] | Potency [8] | Potency [9]

CC(=O)O[C@@H]1[C@H](O[C@@H]2OC[C@](O)(CO)[C@H]2O)[C@@H](O[C@@H]2O[C@@H](C)[C@H](O)[C@@H](O[C@@H]3O[C@H](CO)[C@@H](O)[C@H](O)[C@H]3O)[C@H]2O)[C@H](OC(=O)[C@]23CCC(C)(C)C[C@H]2C2=CCC4[C@@]5(C)C[C@H](O)[C@H](O[C@@H]6O[C@H](C(=O)O)[C@@H](O)[C@H](O)[C@H]6O)[C@@](C)(C(=O)O)C5CC[C@@]4(C)[C@]2(C)CC3)O[C@@H]1C (stereo partly specified)
inactive: outcome [1] inactive [at 9.27 µM] | outcome [2] inactive [at 9.27 µM] | activity change, negative = cytotoxicity [3] -1.36% [at 6.55 µM] | activity change, negative = cytotoxicity [4] 22.8% [at 6.55 µM] | activity change, negative = cytotoxicity [5] 2.72% [at 6.55 µM] | activity change, negative = cytotoxicity [6] 1.19% [at 6.55 µM] | activity change, negative = cytotoxicity [7] -1.07% [at 6.55 µM] | activity change, negative = cytotoxicity [8] 4.41% [at 6.55 µM] | activity change, negative = cytotoxicity [9] -1.98% [at 6.55 µM]

C=C(C)[C@@H]1CC[C@]2(C(=O)O)CC[C@]3(C)C(CCC4[C@]5(C)C(CC[C@]43C)C(C)(C)[C@@H](O)[C@@H]5C(=O)O)C12 (stereo partly specified)
inactive: outcome [1] inactive [at 17.4 µM] | outcome [2] inactive [at 17.4 µM] | Potency [3] | Potency [4] | outcome [5] | Potency [6] | Potency [7] | Potency [8] | Potency [9]

CCN1CCN(C(=O)N[C@@H](C(=O)N[C@@H]2C(=O)N3[C@@H]2SC(C)(C)[C@@H]3C(=O)O)c2ccccc2)C(=O)C1=O
inactive: outcome [1] | outcome [2] | Potency [3] | Potency [4] | outcome [5] | Potency [6] | Potency [7] | Potency [8] | Potency [9]

CC1(C)CC[C@]2(C(=O)O[C@@H]3O[C@H](CO)[C@@H](O)[C@H](O)[C@H]3O)CC[C@]3(C)C(=CCC4[C@@]5(C)CC[C@H](O[C@@H]6O[C@H](C(=O)O)[C@@H](O)[C@H](O)[C@H]6OC6OC(CO)C(O)C(O)C6O)C(C)(C)C5CC[C@]43C)[C@@H]2C1 (stereo partly specified)
inactive: outcome [1] inactive [at 9.27 µM] | outcome [2] inactive [at 9.27 µM] | activity change, negative = cytotoxicity [3] 0.935% [at 11.6 µM] | activity change, negative = cytotoxicity [4] 8.5% [at 11.6 µM] | activity change, negative = cytotoxicity [5] 2.93% [at 11.6 µM] | activity change, negative = cytotoxicity [6] 5.59% [at 11.6 µM] | activity change, negative = cytotoxicity [7] 8.29% [at 11.6 µM] | activity change, negative = cytotoxicity [8] 25.2% [at 11.6 µM] | activity change, negative = cytotoxicity [9] 4.48% [at 11.6 µM]

COc1cc(/C=C/C(=O)OC[C@H]2O[C@@H](OC3CC(C)=C(C(=O)O)C(C)(C)C3)[C@H](O)[C@@H](O)[C@@H]2O)cc(OC)c1O (stereo partly specified)
inactive: outcome [1] inactive [at 17.4 µM] | outcome [2] inactive [at 17.4 µM] | Potency [3] | Potency [4] | outcome [5] | Potency [6] | Potency [7] | Potency [8] | Potency [9]

CC1CC(O)/C=C/C(O)/C=C\C(=O)O1 (stereo unspecified)
inactive: outcome [1] inactive [at 92 µM] | outcome [2] inactive [at 92 µM] | Potency [3] | Potency [4] | outcome [5] | Potency [6] | Potency [7] | Potency [8] | Potency [9]

CC1(C)C[C@H](O)C[C@@]2(C)[C@H]1[C@H](O)C=C1COC(=O)[C@@]12O
inactive: outcome [1] | outcome [2] | Potency [3] | Potency [4] | outcome [5] | Potency [6] | Potency [7] | Potency [8] | Potency [9]

O=C(O)CCc1cccc(O)c1O[C@@H]1O[C@H](CO)[C@@H](O)[C@H](O)[C@H]1O
inactive: outcome [1] | outcome [2] | Potency [3] | Potency [4] | outcome [5] | Potency [6] | Potency [7] | Potency [8] | Potency [9]

COc1cccc(OC)c1-c1cc(C(=O)N[C@@H](CC(C)C)C(=O)O)nn1-c1ccnc2cc(Cl)ccc12
inactive: outcome [1] | outcome [2] | Potency [3] | Potency [4] | outcome [5] | Potency [6] | Potency [7] | Potency [8] | Potency [9]

CC(O)C(O)/C=C/C=C/C(=O)O[C@@H]1C=C(C(=O)O)[C@](O)(CO)[C@@]2(C)CCCC(C)(C)[C@H]12 (stereo partly specified)
inactive: outcome [1] inactive [at 17.4 µM] | outcome [2] inactive [at 17.4 µM] | Potency [3] | Potency [4] | outcome [5] | Potency [6] | Potency [7] | Potency [8] | Potency [9]

CC1(C)CC[C@]2(C(=O)O[C@@H]3O[C@H](CO)[C@@H](O)[C@H](O)[C@H]3O)CC[C@]3(C)C(=CCC4[C@@]5(C)C[C@H](O)[C@H](O[C@@H]6O[C@H](C(=O)O)[C@@H](O)[C@H](O)[C@H]6O)[C@@](C)(CO)C5CC[C@]43C)C2C1 (stereo partly specified)
inactive: outcome [1] inactive [at 9.27 µM] | outcome [2] inactive [at 9.27 µM] | activity change, negative = cytotoxicity [3] -10.3% [at 6.55 µM] | activity change, negative = cytotoxicity [4] 19.8% [at 6.55 µM] | activity change, negative = cytotoxicity [5] -13.7% [at 6.55 µM] | activity change, negative = cytotoxicity [6] -1.31% [at 6.55 µM] | activity change, negative = cytotoxicity [7] -7.43% [at 6.55 µM] | activity change, negative = cytotoxicity [8] -0.0375% [at 6.55 µM] | activity change, negative = cytotoxicity [9] -4.92% [at 6.55 µM]

COC(=O)C1(O)C(OC(C)=O)CCC2C3(CC(c4ccoc4)OC3=O)C(C)=CCC21C(=O)OC (stereo unspecified)
inactive: outcome [1] inactive [at 17.4 µM] | outcome [2] inactive [at 17.4 µM] | Potency [3] | Potency [4] | outcome [5] | Potency [6] | Potency [7] | Potency [8] | Potency [9]

Source: PubChem BioAssay (NCATS)
